Results: PubChem BioAssay (Tox21)
Results filed as inconclusive are left out. A call without a number means that no potency is given here. The source made the active and inactive calls. Unless noted, the call rests on the fitted dose curve; in most records, active means well fitted curve in the direction sought with a large enough effect in the repeat runs; inconclusive means weak or mixed curves; inactive means no such curve, though single readings can be large; an effect the other way counts as inactive or inconclusive.

Assays:
[1] = qHTS assay for small molecules that induce genotoxicity in human embryonic kidney cells expressing luciferase-tagged ATAD5 (AID 651632); further: nearly all actives have a fitted effect of over 15% in size
In short: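 A rise in luciferase signal from ATAD5-tagged HEK293T cells marks genetic stress. Cells were exposed to compounds for 16 hr at 37C, 5% CO2, then luciferase was quantified after a 30 min room-temperature incubation with Amplite.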

[2] = qHTS assay for small molecule agonists of the p53 signaling pathway - cell viability (AID 651633; calls by dose curve; further: nearly all actives have a fitted effect of over 30% in size; further: potency means the concentration at half of the fitted maximal effect)
In short: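 p53RE-bla cells were treated with compound for 16 hours at 37 C. Cytotoxicity was then measured as CellTiter-Glo luminescence after 30 min at room temperature.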

[3] = qHTS assay to test for compound auto fluorescence at 590 nm (red) in HepG2 cells (AID 720674); further: potency means the concentration at half of the fitted maximal effect
In short: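 Seeding: 2,000 HepG2 cells/well, MEM/10% FBS, overnight 37 C. Dosing: compound vs DMSO. Incubation: 1 hr, 37 C, 5% CO2. Read: fluorescence 540 ex/590 em, Rose Bengal sodium as red reference.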

[4] = qHTS assay to test for compound auto fluorescence at 535 nm (green) in HepG2 cells (AID 720675)
[5] = qHTS assay to test for compound auto fluorescence at 460 nm (blue) in HEK293 cells (AID 720678)
In short: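 Auto fluorescence in the blue band was quantified as triamterene equivalency. HEK293 cells were seeded at 2,000/well, dosed after a 4-5 hr attachment, and kept overnight at 37C before the 405/460 nm reading.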

[6] = qHTS assay to test for compound auto fluorescence at 590 nm (red) in HEK293 cells (AID 720679); further: potency means the concentration at half of the fitted maximal effect
In short: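 Autofluorescence equivalency to Rose Bengal sodium, 540/590nm, in HEK293 cells exposed overnight to 23 nL compound per well.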

[7] = qHTS assay for small molecules that induce genotoxicity in human embryonic kidney cells expressing luciferase-tagged ATAD5 - cell viability (AID 651634; calls by dose curve; further: nearly all actives have a fitted effect of over 25% in size; further: potency means the concentration at half of the fitted maximal effect)
In short: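 Cytotoxicity counter-readout: after 15.5 hr compound treatment at 37C, live-cell protease activity in ATAD5-luciferase HEK293T cells measured by CellTiter-Fluor fluorescence, 30 min development at 37C.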

[8] = qHTS assay for small molecule disruptors of the mitochondrial membrane potential - cell viability (AID 720634; calls by dose curve; further: nearly all actives have a fitted effect of over 20% in size; further: potency means the concentration at half of the fitted maximal effect)
In short: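 Cytotoxicity was quantified from ATP content by CellTiter-Glo luminescence in the same wells as the MMP dye read-out. HepG2 (2,000 cells/well) were plated overnight and exposed to compounds for 1 hr at 37 C.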

[9] = qHTS assay for small molecule disruptors of the mitochondrial membrane potential (AID 720635); further: potency means the concentration at half of the fitted maximal effect
In short: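 HepG2 cells exposed to compound 1 hr at 37C, then Mito-MPS dye 30 min. Ratio read of aggregate (540/590 nm) versus monomer (490/535 nm) fluorescence.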
Tags describe the fitted curve by direction and shape or compound fluorescence and quenching.

CCCC1([C@H](O)C/C=C/[C@H]2[C@H](O)CC(=O)[C@@H]2CCCCCCC(=O)OC)CCC1
Potency [1]: inactive
Potency [2]: 29.8 µM (active)
Potency [3]: inactive
Potency [4]: inactive
Potency [5]: inactive
Potency [6]: inactive

C[C@@H]1CCC2[C@@H](C)[C@@H](O)O[C@@H]3O[C@@]4(C)CC[C@@H]1[C@@]23OO4 (some centres not stated)
Potency [1]: inactive
Potency [7]: 13.3 µM (active)
Potency [8]: inactive
Potency [9]: inactive
Potency [3]: inactive
Potency [4]: inactive
Potency [5]: inactive
Potency [6]: inactive

C=CC[C@@H]1/C=C(\C)C[C@H](C)C[C@H](OC)[C@H]2O[C@@](O)(C(=O)C(=O)N3CCCC[C@H]3C(=O)O[C@H](/C(C)=C/[C@@H]3CC[C@@H](O)[C@H](OC)C3)[C@H](C)[C@@H](O)CC1=O)[C@H](C)C[C@@H]2OC
Potency [1]: inactive
Potency [2]: 26.6 µM (active)
Potency [8]: inactive
Potency [3]: inactive
Potency [4]: inactive
Potency [5]: inactive
Potency [6]: inactive

O=C(CCCN1CCC(n2c(=S)[nH]c3ccccc32)CC1)c1ccc(F)cc1
Potency [1]: inactive
Potency [2]: inactive
Potency [8]: inactive
Potency [9]: inactive
Potency [3]: inactive
Potency [4]: inactive
Potency [5]: inactive
Potency [6]: inactive

C[C@]12CCC(=O)C[C@@H]1CC[C@@H]1[C@@H]2CC[C@]2(C)C=CC[C@@H]12
Potency [1]: inactive
Potency [7]: inactive
Potency [8]: inactive
Potency [3]: inactive
Potency [4]: inactive
Potency [5]: inactive
Potency [6]: inactive

COc1ccc(C2NC(=S)N3C(c4ccc(OC)c(OC)c4)NC(=S)N23)cc1OC (configuration not stated)
Potency [1]: inactive
Potency [7]: inactive
Potency [8]: inactive
Potency [9]: inactive
Potency [3]: inactive
Potency [4]: inactive
Potency [5]: inactive
Potency [6]: inactive

Cc1ccc(S(=O)(=O)NC(=O)N[C@@H](C)Cc2ccccc2)cc1
Potency [1]: inactive
Potency [7]: inactive
Potency [8]: inactive
Potency [9]: inactive
Potency [3]: inactive
Potency [4]: inactive
Potency [5]: inactive
Potency [6]: inactive

C=C1C(=C/C=C2\CCC[C@]3(C)[C@@H]([C@H](C)/C=C/[C@H](C)C(C)C)CC[C@@H]23)C[C@@H](O)C[C@@H]1O
Potency [1]: inactive
Potency [7]: inactive
Potency [8]: inactive
Potency [3]: inactive
Potency [4]: inactive
Potency [5]: inactive
Potency [6]: inactive

CN[C@@H]1[C@@H](O)[C@@H](O[C@@H]2[C@@H](O)[C@H](OC3OC(CN)=CCC3N)[C@@H](N)C[C@H]2N)OC[C@]1(C)O (some centres not stated)
Potency [1]: inactive
Potency [7]: inactive
Potency [8]: inactive
Potency [9]: inactive
Potency [3]: inactive
Potency [5]: inactive
Potency [6]: inactive

Cc1cc(O)c2c(c1)O[C@@]1(C)CC[C@H]3C(C)(C)CCCC34CO[C@@H]2[C@H]41 (some centres not stated)
Potency [1]: inactive
Potency [2]: 26.6 µM (active)
Potency [3]: inactive
Potency [4]: inactive
Potency [5]: inactive
Potency [6]: inactive

O=C(O)c1c(Cl)c(Cl)c(Cl)c(Cl)c1-c1c2cc(I)c(=O)c(I)c-2oc2c(I)c(O)c(I)cc12
Potency [1]: inactive
Potency [7]: 26.6 µM (active)
Potency [8]: inactive
Potency [3]: 11.2 µM (active)
Potency [4]: inactive
Potency [5]: inactive
Potency [6]: 11.2 µM [fluorescent] (active)

Cc1cccc(C)c1Nc1ncccc1C(=O)O
Potency [2]: inactive
Potency [7]: inactive
Potency [8]: inactive
Potency [9]: 23.7 µM (active)
Potency [3]: inactive
Potency [4]: inactive
Potency [5]: inactive
Potency [6]: inactive

CC(CN(C)C)CN1c2ccccc2Sc2ccc(C(F)(F)F)cc21 (configuration not stated)
Potency [1]: inactive
Potency [7]: inactive
Potency [8]: inactive
Potency [3]: inactive
Potency [4]: inactive
Potency [5]: inactive
Potency [6]: inactive

CC(CN1c2ccccc2Sc2ccc(S(=O)(=O)N(C)C)cc21)N(C)C (configuration not stated)
Potency [1]: inactive
Potency [7]: inactive
Potency [8]: inactive
Potency [3]: inactive
Potency [4]: inactive
Potency [5]: inactive
Potency [6]: inactive

CC(=O)[C@@]1(O)CC[C@H]2[C@@H]3C=C(Cl)C4=CC(=O)CC[C@]4(C)[C@H]3CC[C@@]21C
Potency [1]: inactive
Potency [7]: inactive
Potency [8]: inactive
Potency [3]: inactive
Potency [5]: inactive
Potency [6]: inactive

CCCCCCCC(=O)CC[C@@H]1[C@@H](C/C=C\CCCC(=O)OC(C)C)[C@@H](O)C[C@H]1O
Potency [1]: inactive
Potency [8]: 26.6 µM (active)
Potency [9]: 26.6 µM (active)
Potency [3]: inactive
Potency [4]: inactive
Potency [5]: inactive
Potency [6]: inactive

C#C[C@]1(O)CC[C@H]2[C@@H]3CCC4=C(CCC(=O)C4)[C@H]3CC[C@@]21C
Potency [1]: inactive
Potency [7]: inactive
Potency [8]: inactive
Potency [3]: inactive
Potency [4]: inactive
Potency [5]: inactive
Potency [6]: inactive

CCCCc1cc2c(=O)c(C(=O)OC)c[nH]c2cc1OCc1ccccc1
Potency [2]: inactive
Potency [7]: inactive
Potency [8]: inactive
Potency [9]: inactive
Potency [3]: inactive
Potency [4]: inactive
Potency [5]: inactive
Potency [6]: inactive

O=C(O)C1CCCN1 (configuration not stated)
Potency [2]: inactive
Potency [7]: inactive
Potency [8]: inactive
Potency [9]: inactive
Potency [3]: inactive
Potency [4]: inactive
Potency [5]: inactive
Potency [6]: inactive

Cc1cc(-c2ccc(N=Nc3c(S(=O)(=O)O)cc4cc(S(=O)(=O)O)cc(N)c4c3O)c(C)c2)ccc1N=Nc1c(S(=O)(=O)O)cc2cc(S(=O)(=O)O)cc(N)c2c1O
Potency [1]: inactive
Potency [7]: 26.6 µM (active)
Potency [3]: inactive
Potency [4]: inactive
Potency [5]: inactive
Potency [6]: inactive

CC(=O)Nc1ccc(OC(=O)c2ccccc2O)cc1
Potency [2]: inactive
Potency [7]: inactive
Potency [8]: inactive
Potency [9]: 26.6 µM (active)
Potency [3]: inactive
Potency [4]: inactive
Potency [5]: inactive
Potency [6]: inactive

CC(C)[C@@H](C)/C=C/[C@@H](C)[C@H]1CC[C@H]2/C(=C/C=C3\C[C@@H](O)CC[C@@H]3C)CCC[C@]12C
Potency [1]: inactive
Potency [8]: inactive
Potency [3]: inactive
Potency [4]: inactive
Potency [5]: inactive
Potency [6]: inactive
